Compound activity deposited in PubChem by several laboratories.
Rows were chosen to be rich in hits. Some 0.73% of all compounds tested hit in one or more screens of this group.
Vc quorum ag – induces V. cholerae light production without autoinducers; 350,000 tested, 0.16% active; V. cholerae BH1578 lux reporter, luminescence, 6 h; activation, % at 18.7 µM; in the data active = activation mostly above about 9.7%, no sharp cut-off
Yp Topo-I inh – blocks Yersinia pestis topoisomerase I activity; Y. pestis Topo-I cleavage product accumulation, plate reader; activity, % at 10 µM; 360,000 tested, 0.064% active; in the data active = activity above about 50%, passing the limit was not always enough
Mtb BioA inh – blocks M. tuberculosis BioA enzyme activity; inhibition, % at 9.99 µM; purified M. tuberculosis BioA enzyme, plate reader; 360,000 tested, 0.096% active; AID 602481; in the data active = inhibition above about 40%
TcdB inh – TcdB glycohydrolase inhibition; P18177; TcdB glycohydrolase enzymatic assay, plate reader; inhibition, % at 9.99 µM; 350,000 tested, 0.24% active; in the data active = inhibition above about 10%
DUSP3 inh – DUSP3 (human) phosphatase inhibition; recombinant VHR phosphatase, pNPP absorbance; inhibition, % at 13.3 µM; 290,000 tested, 0.52% active; AID 1654; in the data active = inhibition above about 50%
* hit, by the source's call; i = inactive; . = not tested or not shown; + = active, no number.

SMILES | Vc quorum ag | Yp Topo-I inh | Mtb BioA inh | TcdB inh | DUSP3 inh
O=C(O)c1nn(Cc2ncc(-c3cccc(Cl)c3)o2)c(=O)c2ccccc12 | -6.2 | 51.6* | -1.1 | -0.5 | -7.5
Cc1ccc(C2C(C(=O)c3cc4ccccc4o3)=C(O)C(=O)N2c2cc(C)on2)cc1 (stereo not drawn) | i | 84.7* | -1.1 | 2.5 | 12.3
C[C@@H]1CN([C@@H](C)CO)C(=O)c2cccc(NS(=O)(=O)c3cccs3)c2O[C@H]1CN(C)S(=O)(=O)c1ccccc1 | . | . | 14.1 | 1.1 | .
CN=c1scc(-c2ccccc2F)n1/N=C(\C)c1cccnc1 | i | 3.9 | . | -0.3 | 57.5*
Cc1ccc(Cl)c2c(N=Nc3ccccc3)c(O)[nH]c12 | -1.5 | 0.2 | -0.9 | 1.4 | 51.5*
O=C(NCCCN1CCCC1)c1ccc2c(c1)N(Cc1cccc(Cl)c1)C(=O)c1ccccc1S2(=O)=O | i | -25.7 | 4.0 | 1.6 | .
COc1cc(CNc2ccc3[nH]c(=O)[nH]c3c2)ccc1OCc1ccccc1F | -0.5 | 4.4 | 0.3 | 1.8 | 3.6
COc1cccc(CN2CC(C(=O)N3CCOCC3)CCC2=O)c1 (stereo not drawn) | 7.1 | -2.1 | -0.8 | 1.6 | 52.7*
O=C(c1ccc(Br)o1)N1CCN(Cc2ccc3c(c2)OCO3)CC1 | -0.3 | 14.6 | 13.8 | . | 8.1
CCc1cc(-c2n[nH]c(C)c2-c2nc(C)cs2)c(O)cc1OC | -1.0 | 24.1 | . | 11.9* | 28.4
OCC1(CCc2ccccc2)CCCN(C/C=C/c2ccccc2)C1 (stereo not drawn) | i | 4.9 | -0.3 | 0.5 | 57.0*
Cc1ccc2oc(=O)c3cc(C(=O)NCCCN4CCCC(C)C4)sc3c2c1 (stereo not drawn) | -3.9 | 0.1 | -5.1 | 1.7 | 51.2*
O=C(N/N=C/c1cccc([N+](=O)[O-])c1)c1cccc2cc[nH]c12 | -0.2 | 7.6 | . | 1.7 | 52.1*
C[C@H](NC(=O)[C@@H]1N[C@@H]2c3ccc(C4=CCCCC4)c(=O)n3C[C@@H]2[C@H]1CO)c1ccccc1 | . | . | -1.8 | 0.2 | .
Cc1cc(N/N=C/c2ccc(O)cc2)c2cccc(C)c2n1 | -1.3 | -36.2 | -0.5 | 11.3* | 12.2
C[C@@H]1CN([C@@H](C)CO)C(=O)c2cccc(NS(=O)(=O)c3cn(C)cn3)c2O[C@H]1CN(C)Cc1ccccc1 | . | . | 0.4 | 0.4 | .
Cc1noc(C)c1NC(=O)Nc1ccc2c(c1)CC(=O)N([C@H](C)CO)C[C@H](C)[C@@H](CN(C)C(=O)Nc1c(C)noc1C)O2 | . | . | 4.3 | -1.8 | .
C=CCn1c(NC(=O)c2ccc(C)cc2)nc2ccccc21 | -0.4 | -11.3 | -1.4 | -0.1 | 53.9*
CN(C)CCCNS(=O)(=O)c1ccc(NC2CCCCCC2)c([N+](=O)[O-])c1 | 0.2 | -25.5 | 1.7 | -6.5 | 52.0*
COc1ccc(S(=O)(=O)N(C)C[C@H]2Oc3c(NS(=O)(=O)c4cccs4)cccc3C(=O)N([C@@H](C)CO)C[C@H]2C)cc1 | . | . | -5.7 | 0.7 | .
C=C(C)CNC(=S)NNC(=O)c1ccc(Br)cc1 | i | 0.3 | -1.3 | 0.0 | 50.8*
CCCN1CCN(CCCNC(=O)c2cc3c(=O)oc4ccc(C)cc4c3s2)CC1 | -0.4 | 6.3 | 1.4 | 0.3 | 50.2*
CNC[C@@H]1Oc2ccc(NC(=O)C3CCCCC3)cc2C(=O)N([C@@H](C)CO)C[C@@H]1C | . | . | -1.1 | -0.9 | .
Cc1ccccc1C(=O)Nc1cccc(NC(=S)NC(=O)c2cccs2)c1 | + | 2.7 | -0.2 | . | 13.7
Cc1cc(N2C(=O)C(O)=C(C(=O)c3cc4ccccc4o3)C2c2ccc([N+](=O)[O-])cc2)no1 (stereo not drawn) | i | 6.4 | -0.7 | 0.8 | -17.6
SMILES | Vc quorum ag | Yp Topo-I inh | Mtb BioA inh | TcdB inh | DUSP3 inh
CNC(=O)C[C@H]1CC[C@H]2[C@H](COc3ccc(NS(=O)(=O)c4ccccc4C)cc3C(=O)N2C)O1 | . | . | -0.1 | 5.9 | .
FC(F)(F)c1ccc(-c2cccc3c2C2CC3CCN2)cc1 (stereo not drawn) | i | 3.5 | 21.6 | -0.7 | .
CCOc1cc(NC(=S)NCC2CCCO2)c(OCC)cc1NC(=O)c1ccc(F)cc1 (stereo not drawn) | -3.0 | -6.0 | -0.6 | 19.4* | 10.3
CCOc1ccc(N2C(=O)CC(N3CCN(c4ccc(C(=O)c5ccncc5)cc4)CC3)C2=O)cc1 (stereo not drawn) | i | 82.0* | -2.2 | . | .
O=C(NCCN1CCOCC1)c1ccc2c(c1)N(Cc1ccccc1F)C(=O)c1ccccc1S2 | i | 16.8 | -0.1 | 2.1 | -28.2
Cc1ccc(C2CC(=O)NC(SCC(=O)Nc3nccs3)=C2C#N)cc1 (stereo not drawn) | 25.0* | -8.1 | -0.8 | . | -0.1
COc1cc(CNc2ccc3[nH]c(=O)[nH]c3c2)ccc1OCc1c(F)cccc1Cl | i | -3.0 | -2.0 | 0.4 | 52.6*
O=C(N[C@H]1CC[C@@H](CCNS(=O)(=O)Cc2ccccc2)O[C@@H]1CO)c1ccccc1F | . | . | 2.8 | -1.7 | .
C[C@H](CO)N1C[C@H](C)[C@@H](CN(C)C(=O)c2cccc(F)c2)Oc2cc(-c3ccncc3)ccc2S1(=O)=O | . | . | 4.0 | 0.7 | .
O=C(O)c1cc(NS(=O)(=O)c2ccc(NCc3ccccc3)c([N+](=O)[O-])c2)cc(C(=O)O)c1 | -0.3 | -1.1 | -0.5 | -3.5 | 1.0
Cc1ccccc1S(=O)(=O)Cc1ccc(C(=O)NCCCN2CCC(C)CC2)o1 | i | 1.4 | . | 1.6 | 56.8*
COc1cc(Cn2nnc3ccccc32)ccc1O | 0.3 | -16.8 | 0.6 | 17.6* | -1.9
Cc1ccc(OCCCCn2cnc3ccccc32)c(C)c1 | -0.3 | 21.0 | -1.3 | . | 55.3*
N#C/C(=C/c1ccc(N2CCOCC2)o1)c1nc2ccccc2[nH]1 | i | -8.1 | -39.2 | . | 52.9*
Cc1ccc(SCc2c(C(=O)N/N=C/c3ccc4c(c3)OCO4)nnn2-c2nonc2N)cc1 | -0.3 | 1.1 | -0.6 | -1.1 | 10.4
Cc1ncoc1C(=O)NC1CC(C)(C)Cc2c1cnn2-c1ccc(F)cc1 (stereo not drawn) | -1.4 | -5.1 | 2.3 | 1.4 | 53.4*
O=C(CC1CC1)N1CC(=O)N2[C@H](CO)[C@@H](c3ccc(/C=C/c4ccccc4)cc3)[C@H]2C1 | . | . | . | 0.3 | .
Cc1cc(C(=O)Nc2ncc(C)s2)c2ccccc2n1 | i | -0.6 | . | 10.0* | -8.9
CN(CC(=O)Nc1c(Cl)cccc1Cl)C(=O)c1cccc(-n2cccc2)c1 | -17.1 | 0.8 | . | -2.9 | .
CCN(CC)c1ccc(NC(=O)Cn2c(C(C)NC(=O)c3ccccc3)nc3ccccc32)cc1 (stereo not drawn) | i | 7.5 | -1.7 | 0.5 | 55.4*
COc1ccc(-c2nn(-c3ccccc3)cc2C(=O)O)cc1 | -0.2 | 6.4 | -0.7 | 1.0 | -20.3
COCCNC(=O)C[C@@H]1CC[C@H]2[C@H](COc3ccc(NC(=O)Nc4cccc(F)c4)cc3C(=O)N2C)O1 | . | . | 23.9 | . | .
Cc1cccc(NS(=O)(=O)c2csc(C(N)=O)c2)c1C | 0.8 | 6.9 | . | 1.0 | 52.6*
O=C(Nc1ccccn1)c1ccc(Br)s1 | 0.9 | -2.7 | -1.6 | 0.6 | 55.0*
O=C(C[C@@H]1C=C[C@@H](NC(=O)NC2CCCCC2)[C@H](CO)O1)NCc1ccccc1 | . | . | -5.3 | -0.2 | .
Cc1ccc(S(=O)(=O)N(C)C[C@H]2Oc3ccc(NC(=O)CCCCCC(=O)Nc4ccccc4N)cc3CC(=O)N([C@@H](C)CO)C[C@@H]2C)cc1 | . | . | -1.1 | -0.6 | .
C[C@@H]1CN([C@@H](C)CO)S(=O)(=O)c2ccc(C#C[C@@H](C)O)cc2O[C@@H]1CN(C)C(=O)C1CCCCC1 | . | . | 3.1 | -1.3 | .
